# HEK293 tox – cytotoxic compounds in HEK 293 cells; AID 1345083; HEK 293 viability, ATP luminescence (CellTiter-Glo), 48-72 h; 94,000 tested, 6.6% active; Potency, µM (top dose mostly 115 µM), without a hit: at the top dose activity change, negative = cytotoxicity, hits mostly inhibitors; also: nearly all actives have a fitted effect of over 60% in size
#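 ATP-coupled CellTiter-Glo luminescence served as viability read-out, recorded 10 min after reagent addition at room temperature. HEK 293 cells, 250 cells/well, had been incubated with pintool-transferred compound for 48 or 72 hr at 37 degree Celsius.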
# NIH3T3 tox – cytotoxic compounds in NIH 3T3 cells. Potency, µM (doses to about 96.7 µM), inactives show at the highest dose activity change, negative = cytotoxicity, hits mostly inhibitors. 94,000 tested, 4.3% active. NIH 3T3 viability, CellTiter-Glo ATP luminescence, 48-72 h; also: nearly all actives have a fitted effect of over 55% in size
#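 Luminescent ATP readout (CellTiter-Glo, 10 min RT) after 48 or 72 hr compound exposure of NIH 3T3 cells seeded at 400 cells/well in 1536-well format; quantitative HTS.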
# Luciferase inh – inhibitors of firefly (Photinus pyralis) luciferase; 76,000 tested, 2.5% active; P08659; Potency, µM (series often up to 115 µM), actives largely listed as inhibitors; purified P. pyralis luciferase, luminescence, biochemical; also: nearly all actives have a fitted effect of over 65% in size
#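 Purified P. pyralis luciferase (10nM final) in 50mM Tris acetate pH 7.5, 10mM Mg acetate, 0.01% Tween-20, 0.05% BSA with 10uM D-luciferin and 10uM ATP. Compounds titrated qHTS. Luminescence imaged on CCD.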
# GPT2 inhibitor – inhibitors of human GPT2 alanine aminotransferase | Q8TD30 | Recombinant GPT2, coupled pyruvate oxidase/HRP Amplex Red fluorescence | Potency, µM (highest dose often 57.7 µM), without a hit: top-dose activity change, negative = inhibition, most hits filed as inhibitors | 100,000 tested, 0.25% active; also: nearly all actives have a fitted effect of over 60% in size
#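 Fluorescence of coupled pyruvate oxidase/HRP/Amplex Red system (50uM Amplex, 30 min, dark) reports pyruvate formed by GPT2. Enzyme reaction: 10ng/uL GPT2, 2mM L-alanine, 250uM a-KG, 30 min room temperature, pH 7.5; 50uM AOA control.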
# NPR1 antag – blocks ANP-stimulated signaling of human Npr1 receptor | Potency, µM (top dose mostly 46.3 µM), for inactives: at the top dose activity change, negative = inhibition, actives largely listed as inhibitors | HEK293 hNpr1 GloSensor cGMP, ANP-stimulated luminescence | 76,000 tested, 1.6% active | P16066; calls by dose curve; also: nearly all actives have a fitted effect of over 60% in size
# Target sequence (P16066 whole entry, looked up): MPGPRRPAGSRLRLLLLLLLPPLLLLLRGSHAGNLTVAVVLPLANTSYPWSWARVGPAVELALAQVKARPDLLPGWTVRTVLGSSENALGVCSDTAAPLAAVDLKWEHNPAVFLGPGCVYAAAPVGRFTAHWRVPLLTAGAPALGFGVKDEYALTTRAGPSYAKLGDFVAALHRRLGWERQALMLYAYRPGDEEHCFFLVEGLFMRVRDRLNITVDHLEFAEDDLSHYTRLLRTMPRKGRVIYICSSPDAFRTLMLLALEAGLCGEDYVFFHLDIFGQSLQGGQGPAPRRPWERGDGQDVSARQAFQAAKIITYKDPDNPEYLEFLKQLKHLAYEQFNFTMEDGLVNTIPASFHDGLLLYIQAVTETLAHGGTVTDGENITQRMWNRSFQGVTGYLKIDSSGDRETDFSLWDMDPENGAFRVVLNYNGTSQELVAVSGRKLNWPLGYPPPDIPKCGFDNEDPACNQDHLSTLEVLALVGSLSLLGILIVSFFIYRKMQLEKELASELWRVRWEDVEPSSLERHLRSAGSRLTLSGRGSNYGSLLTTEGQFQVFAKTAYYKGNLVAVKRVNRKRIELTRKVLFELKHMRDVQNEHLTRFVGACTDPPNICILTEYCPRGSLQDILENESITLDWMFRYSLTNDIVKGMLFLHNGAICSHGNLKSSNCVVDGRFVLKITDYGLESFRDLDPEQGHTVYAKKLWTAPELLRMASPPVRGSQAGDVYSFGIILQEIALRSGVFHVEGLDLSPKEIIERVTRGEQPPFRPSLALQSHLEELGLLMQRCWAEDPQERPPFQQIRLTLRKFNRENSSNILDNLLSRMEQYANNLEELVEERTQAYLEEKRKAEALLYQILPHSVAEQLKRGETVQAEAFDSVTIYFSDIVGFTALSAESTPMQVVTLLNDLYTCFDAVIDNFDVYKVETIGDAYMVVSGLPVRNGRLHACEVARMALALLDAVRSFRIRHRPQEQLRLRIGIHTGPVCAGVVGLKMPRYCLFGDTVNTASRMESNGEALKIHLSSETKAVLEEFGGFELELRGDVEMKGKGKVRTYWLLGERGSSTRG
#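 HEK293 cells stably expressing human Npr1 and cGMP GloSensor pGS-40F, loaded 2 h with 2% GloSensor reagent, given compound 30 min at room temperature. Luminescence read before and 20 min after 0.1 nM hNppA.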
# * = called active by the depositor; i = inactive; ? = inconclusive; · = not tested or not shown; ! = not confirmed by another sample; [ ] = another dose, or the depositor's remark. Only some compounds are listed: those with a hit (about 10% of all), similar ones and a draw of the others. Unless noted, calls follow the shape of the dose curve; as a rule, active = well fitted curve in the direction sought with a large enough effect; inconclusive = small, poorly fitted or top-dose-only effect, or another doubt; inactive = no such curve, though single readings can be large; an effect the other way counts as inactive or inconclusive. % is scaled to controls: 0 for no effect and ±100 for the full control effect; potency is read from the fitted curve at half-maximal effect.
SMILES,HEK293 tox,NIH3T3 tox,Luciferase inh,GPT2 inhibitor,NPR1 antag
COc1ccc(CN2CCCC(COc3ccccc3C(=O)NC3CC3)C2)c(OC)c1 (centres undefined),?,-4.4%,i,i,-1.0%
COc1ccccc1-c1ccnc(-c2nnc(C)n2Cc2ccccc2)c1,70.8µM*,?,?,1.6%[88.5 µM],-1.0%[70.6 µM]
O=C(NCC1Cn2cccc2CN1Cc1ccccc1)c1ccoc1 (centres undefined),-29.2%,?,?,i,3.0%
CC(=O)N1CCC(Nc2ncccc2-c2cc(-c3ccccc3)nc3c(C)noc23)CC1,100µM*,?,i,1.7%[88.5 µM],7.6%[70.6 µM]
COc1ccc(CNC(=O)[C@@H]2Cc3cn(Cc4cccnc4)c4cccc(c34)[C@H](CC(C)C)N2)cc1,35.5µM*,?,i,-41.1%,-12.4%
O=C(Nc1cccc2ccccc12)O[C@@H]1CO[C@H]2[C@@H]1OC[C@@H]2NS(=O)(=O)c1ccc2ccccc2c1,?,79.4µM*,i,0.3%,0.5%
O=C(c1ccncc1)N1CC(Oc2ccc(-c3noc(-c4ccccc4)n3)cc2)C1,?,-9.3%,?,-13.8%,-20.2%
COc1cccc([S+](=O)([O-])N2CCCC2C(=O)N2CCC(N3CCCC3=O)CC2)c1 (centres undefined),-13.9%,-23.5%,·,-4.1%,·
O=C1OCC2(CCN(Cc3ccc4c(c3)CCO4)C2)N1Cc1ccccc1 (centres undefined),?,?,i,-1.4%[88.5 µM],-10.3%[70.6 µM]
Cc1ccc(-c2c(C(=O)NCc3cccs3)nc3sccn23)cc1,?,-11.1%[138 µM],·,i,·
COc1ccc(-c2cc(C[C@H]3CNCC[C@H]3CC(=O)N3CCN(c4ccccc4)CC3)no2)cc1,39.8µM*,25.1µM*,i,-0.9%,-0.5%
CC(C(=O)NCc1ccccc1)N1C(=O)COc2ccc(C(=O)COc3ccc(Cl)cc3)cc21 (centres undefined),89.1µM*,?,i,-4.1%,-2.6%
CCc1ccccc1CN1CCCC12Cc1ccccc1CNC2=O (centres undefined),79.4µM*,?,·,-2.4%,·
O=C(c1ccc(C(F)(F)F)cc1)N1CCC2(CC1)C(=NC1CCCC1)NC(=O)N2c1cccnc1,i,35.5µM*,·,i,·
O=C1CC2(CCN(Cc3ccc(C(F)(F)F)cc3)CC2)Oc2ccccc2N1c1ccccc1,20µM*,25.1µM*,i,1.5%,-29.1%
COc1ccccc1-c1ccc(CN2CCCCC2C(=O)N2CCN(Cc3ccccc3)CC2)cc1 (centres undefined),31.6µM*,?,·,i,·
O=C(NC1CCOCC1)c1ccc2c(c1)OCCN(c1ccccc1)C2,79.4µM*,?,i,i,-18.5%[70.6 µM]
Cc1c(-c2ccc(F)cc2)[nH]c2ccc(CNC(=O)c3cnn(C)c3)cc12,39.8µM*,?,25.1µM*,-13.9%,?
COc1ccccc1C(=O)Nc1ccc2c(c1)CN(Cc1ccc(F)cc1)C(=O)C(C)O2 (centres undefined),35.5µM*,?,i,i,-23.1%
COCCNc1nc(-c2c(C)noc2C)cc2cc(C(C)C)oc12,70.8µM*,?,i,i,1.7%[70.6 µM]
CCC(C(=O)Nc1ccc2c(c1)CN(Cc1ccc(OC)cc1OC)C(=O)C(C)O2)c1ccccc1 (centres undefined),?,?,i,-30.0%,-10.3%
C#CCNC(=O)c1nc(-c2cccc(F)c2)c2cnccn12,63.1µM*!,?,i,-2.6%[88.5 µM],-26.8%[70.6 µM]
COc1ccccc1Nc1ccnc(N2CCN(C(=O)c3ccccc3Cl)CC2)n1,?,39.8µM*,·,i,·
COc1cccc(-c2nc3c([nH]2)CN(c2cc(C4CC4)ncn2)CC3)c1,35.5µM*,?,25.1µM*,-6.5%[11.5 µM],?
COc1cc(C(=O)NC2CCCN(c3cc(-c4ccccc4)[nH]n3)C2)cc(OC)c1OC (centres undefined),?,?,35.5µM*,?,-9.8%
SMILES,HEK293 tox,NIH3T3 tox,Luciferase inh,GPT2 inhibitor,NPR1 antag
COc1cccc(-c2cccc(C(=O)N3CCN(C(=O)c4ccccc4Cl)CC3)c2)c1,?,-25.4%,·,i,·
COc1ccccc1-c1ccc(CN2CCCC(c3nc4ccc(F)cc4c(=O)[nH]3)C2)cc1 (centres undefined),35.5µM*!,39.8µM*!,i,-7.2%,?
O=C(Cc1cccc(Cl)c1)N1CCC2(CC1)CC(c1cccc(C(F)(F)F)c1)=NO2,28.2µM*,?,·,·,·
COCC1CN(C(=O)c2ccc(Cc3c(C)noc3C)o2)CC12CCNCC2 (centres undefined),-20.7%,-10.8%,i,i,3.6%
COCCN1CC(CO)C2(CCN(Cc3cc(F)c(F)cc3F)CC2)C1 (centres undefined),?,0.6%,i,?,0.9%
Cc1cc(C)c2[nH]c(C(=O)NCc3nc(-c4ccccn4)no3)c(C)c2c1,?,?,?,i,-0.8%
CCCc1noc(-c2cccn3c(CNC(=O)c4ccc(OC)cc4)nnc23)n1,i,-12.2%,i,i,-0.6%
O=[S+]1([O-])NC2(CCCN(Cc3ccsc3)C2)CNc2ccccc21 (centres undefined),-10.1%,-4.3%,i,?,0.0%
O=C(c1cccc(O)c1)N1CC(CNc2ccccc2)C2(C1)CN(c1ccccc1)C2 (centres undefined),63.1µM*,50.1µM*,i,-12.0%[88.5 µM],-7.9%[70.6 µM]
CC(C)NC[C@H]1O[C@H](Cc2cc(CN(C)Cc3ccccc3)on2)CC[C@@H]1O,-15.4%[172 µM],0.2%[174 µM],i,?,3.2%[70.6 µM]
Cc1ccc(Cn2c(C3CCN(C(=O)c4ccc(C(F)(F)F)cc4)CC3)n[nH]c2=O)cc1,?,?,i,-1.9%,-27.2%
CC1CCN(CC2CCCCCN2C(=O)c2ccco2)CC1 (centres undefined),-18.3%,-15.9%,·,?,·
Fc1ccc(OC2CN(CC3CCCCC3)C2)cc1F,?,?,i,-6.4%[88.5 µM],14.4%[70.6 µM]
O=C(c1c(-c2cncnc2)cc(=O)n2c1CCCC2)N1CCC(Cc2ccccc2)CC1,-8.2%,-10.5%,·,?,·
O=C1CCCCN1Cc1nc(C2CCOC2)no1 (centres undefined),1.8%,4.3%,i,i[11.5 µM],4.0%
Cc1ccccc1C(=O)N1CCC(C(=O)N2CCC(c3ccccc3)CC2)CC1,?,?,·,-7.7%,·
O=c1n(CCn2cccc2)nc(C2CCCNC2)n1-c1ccccc1 (centres undefined),-7.6%,i,i,i,5.2%

# Screening data from PubChem.
